Measurements as given in PubChem BioAssay (NCI).
About 83,000 compounds went through this panel and 20% of them were active in at least one assay; those are over-represented in the sample as a whole.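 96-well plates, one dose, 48 hours. Percent growth reported; active if below 10.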 Unmarked numbers belong to inactive results. The source made the active and inactive calls.

What was measured:
Experiment in all cases: NCI-60 one-dose screen, 48 h (100 = growth as untreated, 0 = no growth, -100 = all killed)
Details in all cases: 10 µM unless noted
SR leukemia = test system: SR leukemia
RPMI-8226 leukemia = test system: RPMI-8226 leukemia
OVCAR-4 ovarian = test system: OVCAR-4 ovarian
SK-OV-3 ovarian = test system: SK-OV-3 ovarian
IGROV1 ovarian = test system: IGROV1 ovarian
OVCAR-3 ovarian = test system: OVCAR-3 ovarian
HS 578T breast = test system: HS 578T breast
NCI/ADR-RES ovarian = test system: NCI/ADR-RES ovarian
OVCAR-5 ovarian = test system: OVCAR-5 ovarian
OVCAR-8 ovarian = test system: OVCAR-8 ovarian

SMILES	growth (SR leukemia)	growth (RPMI-8226 leukemia)	growth (OVCAR-4 ovarian)	growth (SK-OV-3 ovarian)	growth (IGROV1 ovarian)	growth (OVCAR-3 ovarian)	growth (HS 578T breast)	growth (NCI/ADR-RES ovarian)	growth (OVCAR-5 ovarian)	growth (OVCAR-8 ovarian)
OCCN1CCN(CCCN2c3ccccc3Sc3ccc(C(F)(F)F)cc32)CC1	-42.9% (active)	18.8%	62.5%	73.8%	24.5%	53.4%	24.6%	46.8%	–	–
COc1ccc2c(c1)CC[C@@H]1[C@@H]2CC[C@]2(C)[C@@H](O)C(=O)C[C@@H]12	84.2%	103%	107%	120%	115%	106%	100%	105%	95.8%	–
c1cc[n+](Cc2ccnc3ccccc23)cc1	24.1%	97.1%	–	103%	117%	118%	109%	–	103%	–
O=C(O)CNC(=O)C1(N2C(=O)c3ccccc3C2=O)CCCC1	99.3%	–	99.4%	111%	119%	–	128%	110%	101%	104%
O=C(O)C1C(c2ccccc2)c2ccccc2C(O)C1CO (stereo not given)	99.6%	–	108%	94.9%	118%	134%	–	109%	101%	103%
C=C1CCC2C(C)(COC(=O)CC)C(OC(=O)CC)CCC2(C)C1C/C=C1/C(=O)OCC1OC(=O)CC (stereo not given)	-23% (active)	–	18.7%	103%	-0.405% (active)	-86.1% (active)	–	-22.9% (active)	-1.17% (active)	-13.9% (active)
O=C1NC(=O)/C(=C/c2ccc(Cl)cc2Cl)N1	93%	–	97.4%	98.9%	106%	105%	–	106%	106%	101%
CCCCCN1C(=O)CCC1=O	107%	–	114%	110%	110%	–	–	102%	98.2%	94.4%
COC(=O)[C@H]1[C@H]2C[C@@H]3c4[nH]c5cc(OC)ccc5c4CCN3C[C@H]2C[C@@H](OC(=O)/C=C/c2cc(OC)c(OC)c(OC)c2)[C@@H]1OC	-7.74% (active)	–	13.6%	98.6%	38.4%	–	69.3%	49.1%	113%	50.6%
O=C(Oc1ccccc1)C(Br)C(Br)c1ccccc1 (stereo not given)	-23.6% (active)	–	–	114%	–	-47% (active)	85.9%	–	102%	103%
COc1ccc2c3c(ccc2c1)C(=O)/C(=C\O)CC3	94.6%	–	100%	91.6%	111%	99.6%	–	96.3%	107%	97.4%
CC1CN(CC(O)c2ccc(Br)cc2)CCO1 (stereo not given)	92.3%	–	116%	112%	109%	107%	–	108%	103%	96.2%
O=C(Oc1cccc2ccccc12)c1ccccc1C(=O)c1ccccc1	3.67% (active)	–	–	–	–	65.6%	93.5%	90.4%	102%	91.7%
O=C(C(=O)N1CCOCC1)c1cn(CCCn2cc(C(=O)C(=O)N3CCOCC3)c3ccccc32)c2ccccc12	103%	–	109%	111%	107%	–	–	109%	102%	104%
CCCCCCCSc1ncnc2[nH]ncc12	79.3%	–	96.7%	101%	81.7%	79.9%	–	84.6%	92%	86.9%
O=c1c2c(=NCCCN3CCCC3)cc3c(=O)n(CCCN4CCCC4)c(=O)c4c(NCCCN5CCCC5)cc(c(O)n1CCCN1CCCC1)c2c4-3	3.03% (active)	–	–	-6.65% (active)	-30.3% (active)	-21.8% (active)	-16.5% (active)	51.1%	-0.86% (active)	5.37% (active)
CC(=O)N1N=C(c2ccc(C(F)(F)F)cc2)CC1c1ccc2c(c1)OCO2 (stereo not given)	89.5%	–	77.8%	104%	67%	110%	97.8%	95.8%	100%	101%

SMILES	growth (SR leukemia)	growth (RPMI-8226 leukemia)	growth (OVCAR-4 ovarian)	growth (SK-OV-3 ovarian)	growth (IGROV1 ovarian)	growth (OVCAR-3 ovarian)	growth (HS 578T breast)	growth (NCI/ADR-RES ovarian)	growth (OVCAR-5 ovarian)	growth (OVCAR-8 ovarian)
O=C(c1ccccc1)C(CN1CCCCC1)c1ccccc1 (stereo not given)	-3.65% (active)	–	39.7%	107%	56%	14.9%	–	12.6%	32.5%	15.6%
c1ccc(-c2oc(-c3ccccc3)c3ccccc23)cc1	56.8%	–	–	116%	109%	124%	97.7%	96.5%	112%	102%
CN(C)CCCN=c1cc2c(=O)n(CCCN(C)C)c(=O)c3c(NCCCN(C)C)cc4c(O)n(CCCN(C)C)c(=O)c1c4c3-2	6.3% (active)	–	–	-4.23% (active)	-24.6% (active)	-39.1% (active)	-11.2% (active)	52.2%	0.732% (active)	5.35% (active)
CN1CCN(CCCCCN=c2cc3c(=O)n(CCCCCN4CCN(C)CC4)c(=O)c4c(NCCCCCN5CCN(C)CC5)cc5c(O)n(CCCCCN6CCN(C)CC6)c(=O)c2c5c4-3)CC1	1.43% (active)	–	–	-29.6% (active)	-0.0469% (active)	3.82% (active)	-2.4% (active)	110%	-9.79% (active)	12.6%
Cc1[nH]cnc1/C=C1\SC(N2CCCCC2)=NC1=O	97.7%	–	–	108%	100%	124%	120%	106%	107%	105%
O=C(O)c1ccc2cccnc2c1O	5.47% (active)	–	17.7%	-10.7% (active)	5.01% (active)	1.49% (active)	–	-1.54% (active)	24.2%	13.6%
C(=C1c2ccccc2-c2ccccc21)c1ccncc1	9.55% (active)	–	57.1%	75.5%	44.9%	5.44% (active)	49.5%	4.8% (active)	81%	64.1%
NC(=O)NC1(C(=O)O)CCCC1	91.8%	–	118%	109%	119%	115%	–	111%	98.5%	106%
Nc1ccccc1-c1ccn[nH]1	99.7%	–	94.7%	92.1%	84.2%	91.6%	100%	105%	83%	103%
O=C1NC(=S)S/C1=C\c1cc(Br)ccc1O	95.7%	–	115%	91.3%	110%	103%	–	102%	91.6%	103%
Nc1nc2c(nnn2Cc2ccc(Cl)c(Cl)c2)c(=O)[nH]1	92%	–	112%	97.4%	100%	106%	–	105%	95.5%	98.5%
COc1cccc(/C=N\NC(=O)c2ccncc2)c1O	21%	–	31.7%	56.8%	65.1%	13.6%	–	25.3%	67%	58.7%
C=C1CCC2C3(C)COC(c4ccccc4)OC3CCC2(C)C1C/C=C1/C(=O)OCC1OC(C)=O (stereo not given)	78.2%	–	82.3%	131%	86.8%	100%	–	61.3%	120%	41.9%
COc1cccc(C=Nc2cc(C(C)C)c(O)cc2C)c1O	113%	–	101%	89.2%	111%	100%	–	104%	101%	98.8%
O=C(CC1Sc2ccccc2NC1=O)NNc1cccc(Cl)c1Cl (stereo not given)	61%	–	88.1%	70.2%	82.1%	81.7%	–	96.7%	80.6%	82.7%
O=C1Nc2ccc(C(=O)O)c(O)c2C1=O	105%	–	112%	110%	111%	113%	108%	106%	95.3%	107%
COC(=O)Nc1ccc2ccc3c(NC(=O)OC)ccc4ccc1c2c43 (tested in a mixture with another compound)	24.1%	–	87.9%	72%	51.1%	70.5%	–	36.6%	76.2%	66.5%
